Assay results: PubChem BioAssay (Tox21)
Several values for one entry are separate records, joined by “and”; a condition that tells them apart may be missing. Equal values may be shown once. Inconclusive results are not listed. Where a call stands in place of a potency, no number is given. More than one record can exist for a structure, and the calls need not agree. Activity calls are given as the source filed them. Unless noted, calls follow the shape of the dose curve; as a rule, active = well fitted curve in the direction sought with a large enough effect in the repeat runs; inconclusive = weak or mixed curves; inactive = no such curve, though single readings can be large; an effect the other way counts as inactive or inconclusive.

Tests used:
[1] = Caspase-3/7 induction in CHO-K1 cells by small molecules, qHTS cell viability counter screen (AID 1346979); also: nearly all actives have a fitted effect of over 35% in size; also: potency is read from the fitted curve at half-maximal effect
How it was run: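 Seeding: 1,500 CHO-K1 cells/well. Rest: 5hr, 37C. Treatment: compounds in DMSO, 16hr. Read: CellTiter-Fluor, 1hr, fluorescence.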

[2] = Caspase-3/7 induction in CHO-K1 cells by small molecules, qHTS assay (AID 1346980); also: nearly all actives have a fitted effect of over 15% in size; also: potency is read from the fitted curve at half-maximal effect
How it was run: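 Wild-type CHO-K1 cells exposed to compounds for 17hr at 37 C, 5% CO2. Caspase-3/7 activity then measured by Caspase-Glo 3/7 luminescence after 30min at room temperature.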

[3] = Caspase-3/7 induction in HepG2 cells by small molecules, qHTS cell viability counter screen (AID 1346981); also: nearly all actives have a fitted effect of over 30% in size; also: potency is read from the fitted curve at half-maximal effect
How it was run: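 Counter screen for cytotoxicity: HepG2 exposed 16 hr to compounds, then CellTiter-Fluor viability signal (fluorescence, 1 hr reagent incubation).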

[4] = target: Nuclear receptor subfamily 1 group I member 2 (Homo sapiens) (UniProt O75469); assay: Human pregnane X receptor (PXR) small molecule agonists, qHTS assay (AID 1346982); also: nearly all actives have a fitted effect of over 35% in size; also: potency is read from the fitted curve at half-maximal effect
How it was run: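 Luminescence (ONE-Glo, 30 min RT) after 24 hr compound exposure of PXR-Luc HepG2 cells; cells rested 5 hr post-plating in 5% charcoal-stripped FBS medium.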

[5] = target: Acetylcholinesterase (Homo sapiens) (UniProt P22303); assay: Acetylcholinesterase (AChE) small molecule antagonists: colormetric cell-based qHTS assay (AID 1347395; calls by dose curve; also: nearly all actives have a fitted effect of over 30% in size; also: potency is read from the fitted curve at half-maximal effect)
How it was run: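 Quantitative HTS in attached SH-SY5Y cells: 30 min compound exposure, then 90 min with acetylthiocholine and DTNB at 37 C; colour from thiocholine reports AChE activity.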

[6] = target: Acetylcholinesterase (Homo sapiens) (UniProt P22303); assay: Acetylcholinesterase (AChE) small molecule antagonists: fluorescence cell-based qHTS assay (AID 1347398; calls by dose curve; also: nearly all actives have a fitted effect of over 50% in size; also: potency is read from the fitted curve at half-maximal effect); conditions: Potency: AChE activity
How it was run: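 SH-SY5Y cells (2000/well), attached overnight, incubated with compound 30 min at 37 C. Acetylthiocholine plus Thiolite Green then added for 40 min at room temperature. Thiocholine fluorescence (Ex/Em 490/520 nm) reports cellular AChE activity.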

[7] = target: Acetylcholinesterase (Homo sapiens) (UniProt P22303); assay: Acetylcholinesterase (AChE) small molecule antagonists: enzyme-based qHTS assay with human liver microsomes (AID 1347399; calls by dose curve; also: nearly all actives have a fitted effect of over 60% in size); conditions: Potency: qHTS inhibition
How it was run: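 Recombinant human AChE (50 mU/mL in the enzyme mix) and human liver microsomes (0.25 mg/mL final) were preincubated with compound and NADPH (0.25 mg/mL final) for 30 min at 37 C. Acetylthiocholine/DTNB was then added; thiocholine was read colorimetrically after 10 min at room temperature.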

[8] = target: Cytochrome P450 2D6 (Homo sapiens) (UniProt P10635); assay: Cytochrome P450 Family 2 Subfamily D Member 6 (CYP2D6) small molecule antagonists: luciferase reporter qHTS assay (AID 1671196); also: nearly all actives have a fitted effect of over 50% in size; also: potency is read from the fitted curve at half-maximal effect
How it was run: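 Inhibition of CYP2D6 was gauged by loss of luminescence, since light produced tracks the luciferin generated from a proluciferin substrate. A 10 min room-temperature preincubation preceded 1 h NADPH-supported turnover.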

[9] = target: Cytochrome P450 2C19 (Homo sapiens) (UniProt P33261); assay: Cytochrome P450 Family 2 Subfamily C Member 19 (CYP2C19) small molecule antagonists: luciferase reporter qHTS assay (AID 1671197); also: nearly all actives have a fitted effect of over 65% in size; also: potency is read from the fitted curve at half-maximal effect
How it was run: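 P450-Glo CYP2C19 system: enzyme-substrate mix with compound 10 min at room temperature, then NADPH regeneration solution, 1 h at 37C. Proluciferin-to-luciferin conversion detected by luminescence after 20 min with detection reagent; ketoconazole as positive control.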

[10] = target: Cytochrome P450 2C9 (Homo sapiens) (UniProt P11712); assay: Cytochrome P450 Family 2 Subfamily C Member 9 (CYP2C9) small molecule antagonists: luciferase reporter qHTS assay (AID 1671198); also: nearly all actives have a fitted effect of over 50% in size; also: potency is read from the fitted curve at half-maximal effect
How it was run: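 P450-Glo proluciferin substrate with CYP2C9 enzyme; 10 min RT preincubation, then NADPH regeneration 1 h at 37C; luciferin detection reagent 20 min RT, luminescence in relative luminescence units.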

[11] = target: Voltage-gated inwardly rectifying potassium channel KCNH2 (Homo sapiens) (UniProt Q12809); assay: Human Ether-a-go-go-Related Gene (hERG) channel small molecule antagonists: fluorescence cell-based qHTS assay (AID 1671200); also: nearly all actives have a fitted effect of over 50% in size; also: potency is read from the fitted curve at half-maximal effect
How it was run: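 First, 1000 cells per well are seeded and cultured overnight at 37 C. Next, FluxOR II dye is loaded for 1 h at room temperature, protected from light. After 10 more minutes, stimulus is added and fluorescence is read.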

[12] = target: Cytochrome P450 3A4 (Homo sapiens) (UniProt P08684); assay: Cytochrome P450 Family 3 Subfamily A Member 4 (CYP3A4) small molecule antagonists: luciferase reporter qHTS assay (AID 1671201); also: nearly all actives have a fitted effect of over 50% in size; also: potency is read from the fitted curve at half-maximal effect
How it was run: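 Enzyme and proluciferin substrate are mixed with test chemicals for 10 min, then NADPH regeneration system drives turnover for 1 h at room temperature. A detection reagent halts the reaction; luminescence after 20 min gives relative activity.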

[13] = target: Nuclear receptor subfamily 1 group I member 2 (Rattus norvegicus) (UniProt Q9R1A7); assay: Rat pregnane X receptor (rPXR) activation by small molecules, qHTS assay (AID 1346983); conditions: rPXR luciferase reporter cells, One-Glo luminescence, 24 h; stronger effect = higher value; also: nearly all actives have a fitted effect of over 20% in size
How it was run: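 Cell-based rPXR activation assay: rPXR cells, 2,000 per well, rested 5hr at 37 C, then exposed to compounds in DMSO for 24 hr at 37 C. Luciferase activity read by One-Glo luminescence after 30 min at room temperature.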

[14] = target: Nuclear receptor subfamily 1 group I member 2 (Homo sapiens) (UniProt O75469); assay: CYP3A4 induction through human pregnane X receptor (PXR) by small molecules, qHTS assay (AID 1346984); also: nearly all actives have a fitted effect of over 40% in size
How it was run: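 DPX-2 reporter cells; 24h cpd, 37C; Luciferin-IPA 3uM final x3h; One-Glo 30 min RT; lumi read.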

[15] = target: Cytochrome P450 1A2 (Homo sapiens) (UniProt P05177); assay: Cytochrome P450 Family 1 Subfamily A Member 2 (CYP1A2) small molecule antagonists: luciferase reporter qHTS assay (AID 1671199)
How it was run: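 Signal from luciferin formed by CYP1A2 from a proluciferin substrate is read as luminescence, expressed in relative luminescence units. Compounds sit with enzyme 10 min, NADPH-driven reaction runs 1 h, all at room temperature.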

Chain of Nuclear receptor subfamily 1 group I member 2 (Rattus norvegicus) (Q9R1A7 whole entry, looked up): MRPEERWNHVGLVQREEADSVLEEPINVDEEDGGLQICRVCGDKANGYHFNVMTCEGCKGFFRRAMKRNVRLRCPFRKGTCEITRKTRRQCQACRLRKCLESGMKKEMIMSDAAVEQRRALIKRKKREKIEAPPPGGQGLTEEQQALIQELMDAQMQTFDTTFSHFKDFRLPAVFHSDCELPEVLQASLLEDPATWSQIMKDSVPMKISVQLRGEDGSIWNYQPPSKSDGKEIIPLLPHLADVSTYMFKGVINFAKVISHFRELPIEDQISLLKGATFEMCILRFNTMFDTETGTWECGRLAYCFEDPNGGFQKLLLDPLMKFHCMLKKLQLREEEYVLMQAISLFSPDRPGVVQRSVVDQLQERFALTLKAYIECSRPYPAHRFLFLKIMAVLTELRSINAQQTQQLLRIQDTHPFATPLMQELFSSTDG
Chain of Voltage-gated inwardly rectifying potassium channel KCNH2 (Homo sapiens) (Q12809 whole entry, looked up): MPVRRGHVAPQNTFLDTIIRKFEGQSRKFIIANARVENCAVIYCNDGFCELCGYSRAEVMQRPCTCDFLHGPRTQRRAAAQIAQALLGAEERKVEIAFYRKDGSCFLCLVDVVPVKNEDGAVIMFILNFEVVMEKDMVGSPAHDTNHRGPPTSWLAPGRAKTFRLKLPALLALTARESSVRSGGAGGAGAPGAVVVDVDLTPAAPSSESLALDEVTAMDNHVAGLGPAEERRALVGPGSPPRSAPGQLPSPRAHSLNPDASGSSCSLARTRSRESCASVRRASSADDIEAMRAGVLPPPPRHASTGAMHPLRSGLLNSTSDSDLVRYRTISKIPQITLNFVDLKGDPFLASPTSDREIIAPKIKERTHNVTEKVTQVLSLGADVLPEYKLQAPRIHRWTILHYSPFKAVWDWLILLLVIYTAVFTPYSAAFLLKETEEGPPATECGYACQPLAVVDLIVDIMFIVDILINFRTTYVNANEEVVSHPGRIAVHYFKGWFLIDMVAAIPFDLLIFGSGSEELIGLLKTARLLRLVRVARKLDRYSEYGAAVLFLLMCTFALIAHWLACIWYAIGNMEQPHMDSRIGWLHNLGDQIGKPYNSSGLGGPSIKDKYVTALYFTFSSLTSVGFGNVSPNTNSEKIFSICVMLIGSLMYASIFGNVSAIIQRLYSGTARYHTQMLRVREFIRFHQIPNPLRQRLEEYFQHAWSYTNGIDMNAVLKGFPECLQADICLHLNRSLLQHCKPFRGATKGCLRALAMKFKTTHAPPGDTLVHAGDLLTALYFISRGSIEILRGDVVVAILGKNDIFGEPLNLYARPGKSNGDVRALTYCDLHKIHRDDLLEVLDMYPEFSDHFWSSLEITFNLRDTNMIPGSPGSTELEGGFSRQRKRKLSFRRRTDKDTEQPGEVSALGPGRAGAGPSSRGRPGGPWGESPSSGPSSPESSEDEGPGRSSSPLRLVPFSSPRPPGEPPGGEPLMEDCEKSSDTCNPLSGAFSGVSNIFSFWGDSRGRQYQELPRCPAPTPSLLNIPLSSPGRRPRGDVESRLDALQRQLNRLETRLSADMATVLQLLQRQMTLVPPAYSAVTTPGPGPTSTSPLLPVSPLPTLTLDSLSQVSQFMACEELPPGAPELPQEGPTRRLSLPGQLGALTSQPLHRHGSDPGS
Chain of Cytochrome P450 2D6 (Homo sapiens) (P10635 whole entry, looked up): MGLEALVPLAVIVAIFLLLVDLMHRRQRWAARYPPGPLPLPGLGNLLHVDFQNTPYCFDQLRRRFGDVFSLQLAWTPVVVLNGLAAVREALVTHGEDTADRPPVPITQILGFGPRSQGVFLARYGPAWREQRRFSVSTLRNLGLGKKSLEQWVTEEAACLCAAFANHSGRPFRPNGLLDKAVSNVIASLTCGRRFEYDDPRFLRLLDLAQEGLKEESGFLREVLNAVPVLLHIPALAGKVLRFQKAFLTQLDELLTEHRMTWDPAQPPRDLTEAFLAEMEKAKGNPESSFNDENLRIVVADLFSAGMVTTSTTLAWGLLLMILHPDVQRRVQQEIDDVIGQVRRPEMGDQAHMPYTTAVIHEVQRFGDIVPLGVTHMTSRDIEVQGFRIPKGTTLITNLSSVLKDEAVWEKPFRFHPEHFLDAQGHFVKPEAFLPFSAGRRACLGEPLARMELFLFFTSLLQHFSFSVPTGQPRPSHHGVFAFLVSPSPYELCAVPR
Chain of Cytochrome P450 2C9 (Homo sapiens) (P11712 whole entry, looked up): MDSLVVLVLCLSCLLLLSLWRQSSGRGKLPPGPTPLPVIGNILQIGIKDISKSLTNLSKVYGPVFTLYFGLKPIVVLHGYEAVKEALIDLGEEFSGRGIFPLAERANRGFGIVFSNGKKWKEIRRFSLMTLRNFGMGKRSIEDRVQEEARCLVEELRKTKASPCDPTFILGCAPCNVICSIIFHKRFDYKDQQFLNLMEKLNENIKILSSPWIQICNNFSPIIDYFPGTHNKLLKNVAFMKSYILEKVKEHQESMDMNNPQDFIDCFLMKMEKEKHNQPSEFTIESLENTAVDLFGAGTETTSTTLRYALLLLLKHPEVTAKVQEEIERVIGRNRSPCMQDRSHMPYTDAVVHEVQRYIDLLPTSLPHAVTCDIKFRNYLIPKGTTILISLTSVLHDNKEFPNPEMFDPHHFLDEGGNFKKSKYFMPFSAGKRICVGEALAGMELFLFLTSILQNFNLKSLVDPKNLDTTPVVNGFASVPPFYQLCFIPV
Chain of Cytochrome P450 3A4 (Homo sapiens) (P08684 whole entry, looked up): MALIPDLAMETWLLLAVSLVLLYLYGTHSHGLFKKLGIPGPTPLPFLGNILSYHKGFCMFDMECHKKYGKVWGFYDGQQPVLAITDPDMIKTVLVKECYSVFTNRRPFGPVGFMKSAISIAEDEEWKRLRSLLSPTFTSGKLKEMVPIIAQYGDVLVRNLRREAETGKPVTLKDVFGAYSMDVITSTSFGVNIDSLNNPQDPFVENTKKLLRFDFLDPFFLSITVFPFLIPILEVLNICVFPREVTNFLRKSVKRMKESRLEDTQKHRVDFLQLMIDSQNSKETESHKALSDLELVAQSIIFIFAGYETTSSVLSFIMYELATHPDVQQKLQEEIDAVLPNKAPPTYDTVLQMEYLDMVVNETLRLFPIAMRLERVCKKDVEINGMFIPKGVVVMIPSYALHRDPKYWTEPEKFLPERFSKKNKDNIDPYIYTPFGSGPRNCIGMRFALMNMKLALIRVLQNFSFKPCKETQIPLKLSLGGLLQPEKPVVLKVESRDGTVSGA
Chain of Acetylcholinesterase (Homo sapiens) (P22303 whole entry, looked up): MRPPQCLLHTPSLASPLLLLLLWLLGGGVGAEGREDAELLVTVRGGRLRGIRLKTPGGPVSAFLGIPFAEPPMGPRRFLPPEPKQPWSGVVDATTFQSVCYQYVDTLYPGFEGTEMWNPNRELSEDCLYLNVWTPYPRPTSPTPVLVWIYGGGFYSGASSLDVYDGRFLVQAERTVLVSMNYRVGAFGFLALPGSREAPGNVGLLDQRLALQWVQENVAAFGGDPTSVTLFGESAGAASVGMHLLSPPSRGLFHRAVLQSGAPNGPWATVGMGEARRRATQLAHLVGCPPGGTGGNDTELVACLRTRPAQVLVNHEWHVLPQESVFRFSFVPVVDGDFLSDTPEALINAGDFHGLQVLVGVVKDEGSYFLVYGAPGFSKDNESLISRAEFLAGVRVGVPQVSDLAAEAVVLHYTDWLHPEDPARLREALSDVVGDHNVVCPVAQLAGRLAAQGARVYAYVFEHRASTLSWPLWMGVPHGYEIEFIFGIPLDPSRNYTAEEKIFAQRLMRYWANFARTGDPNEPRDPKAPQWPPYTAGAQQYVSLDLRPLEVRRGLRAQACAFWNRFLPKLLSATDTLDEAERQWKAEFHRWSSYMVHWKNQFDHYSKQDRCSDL
Chain of Nuclear receptor subfamily 1 group I member 2 (Homo sapiens) (O75469 whole entry, looked up): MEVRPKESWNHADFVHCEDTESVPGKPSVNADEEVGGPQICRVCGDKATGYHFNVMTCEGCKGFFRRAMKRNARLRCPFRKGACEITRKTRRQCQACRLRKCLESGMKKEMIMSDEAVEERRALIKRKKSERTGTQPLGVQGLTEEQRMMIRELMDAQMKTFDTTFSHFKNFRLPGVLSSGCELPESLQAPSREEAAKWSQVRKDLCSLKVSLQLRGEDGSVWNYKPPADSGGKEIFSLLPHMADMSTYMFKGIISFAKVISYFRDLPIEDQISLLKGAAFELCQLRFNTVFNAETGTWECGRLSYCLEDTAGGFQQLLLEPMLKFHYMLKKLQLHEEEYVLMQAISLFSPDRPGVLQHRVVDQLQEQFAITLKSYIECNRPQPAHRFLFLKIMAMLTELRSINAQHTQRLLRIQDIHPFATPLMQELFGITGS
Chain of Cytochrome P450 2C19 (Homo sapiens) (P33261 whole entry, looked up): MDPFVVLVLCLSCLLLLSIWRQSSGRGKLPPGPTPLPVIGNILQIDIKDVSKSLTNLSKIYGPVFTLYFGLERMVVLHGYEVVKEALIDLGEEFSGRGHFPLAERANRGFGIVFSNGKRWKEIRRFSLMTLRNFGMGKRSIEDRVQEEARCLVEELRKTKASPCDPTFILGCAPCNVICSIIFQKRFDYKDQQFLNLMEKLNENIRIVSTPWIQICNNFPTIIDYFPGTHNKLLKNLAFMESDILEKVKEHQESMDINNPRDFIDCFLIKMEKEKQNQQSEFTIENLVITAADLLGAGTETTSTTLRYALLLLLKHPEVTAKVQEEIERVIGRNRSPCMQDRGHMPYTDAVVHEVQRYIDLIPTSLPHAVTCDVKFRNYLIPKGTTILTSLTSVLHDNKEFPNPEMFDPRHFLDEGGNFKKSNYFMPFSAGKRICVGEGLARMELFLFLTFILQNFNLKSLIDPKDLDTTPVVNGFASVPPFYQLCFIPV

SMILES	Potency [1]	Potency [2]	Potency [3]	Potency [4]	Potency [5]	Potency [6]	Potency [7]	Potency [8]	Potency [9]	Potency [10]	Potency [11]	Potency [12]	max activation [13]	outcome [14]	Potency [15]
Nc1ccc(-c2ccc(N)c(Cl)c2)cc1Cl	68.9 µM (active) and 1.43 µM (active) and 48.6 µM (active)	inactive	9.04 µM (active) and 54.5 µM (active)	30.8 µM (active) and 9.69 µM (active)	inactive	inactive	inactive	inactive	4.01 µM (active) and 3.73 µM (active) and 5.64 µM (active)	10.1 µM (active) and 11.8 µM (active) and 12.6 µM (active)	inactive	5.05 µM (active) and 6.63 µM (active) and 7.96 µM (active)	–	–	–
OCCOc1ccccc1	inactive	inactive	inactive	inactive	inactive	inactive	inactive	inactive	inactive	inactive	inactive	inactive	-2.05% (inactive)	inactive	–
CCCCCCCCCCCCCC[P+](CCCCCC)(CCCCCC)CCCCCC	4.35 µM (active) and 6.16 µM (active) and 2.73 µM (active)	inactive and 13.8 µM (active)	13.7 µM (active) and 19.5 µM (active) and inactive	2.74 µM (active) and 3.89 µM (active) and 3.43 µM (active)	71.3 µM (active) and 80.3 µM (active) and inactive	35.7 µM (active) and 71.6 µM (active) and inactive	inactive	201 nM (active) and 101 nM (active) and 224 nM (active)	25.3 µM (active) and 35.9 µM (active) and 79.6 µM (active)	25.3 µM (active) and 35.9 µM (active) and 5.63 µM (active)	552 nM (active) and 349 nM (active) and 691 nM (active)	7.13 µM (active) and 7.16 µM (active) and 3.99 µM (active)	–	–	–
Nc1ccc(-c2ccc(N)cc2)cc1	inactive	inactive	inactive	30.3 µM (active) and 1.08 µM (active) and 34.4 µM (active)	inactive	inactive	inactive	inactive	8.83 µM (active) and 39.6 µM (active) and 35.6 µM (active)	35.2 µM (active) and 11.2 µM (active) and 25.2 µM (active)	inactive	7.87 µM (active) and 7.91 µM (active) and 17.8 µM (active)	–	–	–
CCCCCCCCCCCC(=O)O	inactive	inactive	inactive	inactive	inactive	inactive	inactive	inactive	79.9 µM (active) and inactive	102 µM (active)	inactive	inactive	–	–	–
O=c1[nH]c(=O)n(Cl)c(=O)n1Cl	inactive	inactive	inactive	inactive	inactive	inactive	inactive	inactive	56.4 µM (active) and inactive	inactive	inactive	inactive	0.0078% (inactive)	inactive	inactive
COCC(=O)N(c1c(C)cccc1C)C(C)C(=O)OC (stereo not drawn)	inactive	inactive	inactive	inactive	inactive	inactive	inactive	inactive	41 µM (active) and 39.8 µM (active) and inactive	70.9 µM (active) and inactive	inactive	inactive	0.174% (inactive)	–	–
CC[n+]1ccccc1	inactive and 763 nM (active)	inactive	inactive and 19.2 µM (active)	inactive and 1.21 µM (active)	inactive	inactive	inactive	inactive	inactive and 3.96 µM (active)	inactive and 9.94 µM (active)	inactive	inactive	–	–	–
CCCn1cc[n+](C)c1	inactive	inactive	inactive	inactive	inactive	inactive	inactive	80.4 µM (active) and inactive	inactive	inactive	inactive	inactive	–	–	–
O=C(O)CCl	inactive	inactive	inactive	inactive	inactive	inactive	inactive	inactive	inactive	inactive	inactive	inactive	–	–	–
CCC[N+]1(C)CCCCC1	inactive	inactive	inactive	inactive	inactive	inactive	inactive	inactive	inactive	inactive	inactive	inactive	–	–	–
O=[N+]([O-])c1ccccc1O	inactive	inactive	inactive	inactive	inactive	inactive	inactive	31.6 µM (active) and inactive	inactive	inactive	inactive	inactive	–	–	–
C[C@]12CCC(=O)C=C1CC[C@@H]1[C@@H]2CC[C@]2(C)C(=O)CC[C@@H]12	23.9 µM (active) and inactive	inactive	inactive	53.5 µM (active) and inactive	inactive	inactive	inactive	inactive	8.79 µM (active) and 39.9 µM (active) and 30.9 µM (active)	–	inactive	inactive	-1.07% (inactive)	inactive	–
